Records with an inconclusive call do not appear. Activity calls are given as the source filed them. The call rests on the fitted dose curve.

For the assay, the target named is Peroxisome proliferator-activated receptor delta (Homo sapiens) (UniProt Q03181). Nature of the assay: qHTS assay for small molecule agonists of peroxisome proliferator-activated receptor delta signaling (AID 588534). Conditions: HEK293T PPARdelta-UAS-bla, beta-lactamase ratio, 18 h; series mostly up to 76.7 µM. In short, it runs like this: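 Fluorescence from CCF4 substrate cleavage by beta-lactamase reporter, read 2 hrs at RT, measured agonist activity. Compounds were tested with 18 hrs exposure at 37 C. Concentration-response data fitted to Hill equation.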
Chain of Peroxisome proliferator-activated receptor delta (Homo sapiens) (Q03181 whole entry, looked up): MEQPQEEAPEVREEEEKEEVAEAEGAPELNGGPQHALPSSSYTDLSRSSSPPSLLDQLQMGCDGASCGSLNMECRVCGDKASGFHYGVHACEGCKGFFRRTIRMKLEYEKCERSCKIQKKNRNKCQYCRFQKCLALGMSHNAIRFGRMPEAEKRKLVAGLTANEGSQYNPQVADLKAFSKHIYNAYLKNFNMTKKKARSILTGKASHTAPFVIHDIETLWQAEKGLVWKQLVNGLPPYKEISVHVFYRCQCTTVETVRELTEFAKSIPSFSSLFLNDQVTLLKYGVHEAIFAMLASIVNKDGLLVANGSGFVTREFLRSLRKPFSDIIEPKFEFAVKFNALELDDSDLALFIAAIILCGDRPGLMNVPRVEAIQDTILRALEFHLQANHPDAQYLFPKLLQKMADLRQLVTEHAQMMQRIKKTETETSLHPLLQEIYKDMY
(In general: qHTS replaces the single test concentration by a dilution series.)
For `FC(F)(F)C(Cl)Br` (centres undefined), the result was inactive.
In the case of `COc1cccc2c1C(=O)c1c(O)c3c(c(O)c1C2=O)C[C@@](O)(C(C)=O)C[C@@H]3O[C@H]1C[C@H](N)[C@H](O)[C@H](C)O1` it was “inactive”; in that of `CCCCCCCC/C=C\CCCCCCCCN`, “inactive”.
As for `CCCCCCCCCCCC[N+](C)(C)Cc1ccccc1`, the outcome was inactive.
Take `N[C@@H](Cc1c[nH]c2ccc(O)cc12)C(=O)O`: the result was inactive.
For the molecule `NS(=O)(=O)c1cc(C(=O)O)c(NCc2ccco2)cc1Cl`, the result was inactive.
In the case of `CC1(C)[C@@H]2CC[C@@]1(C)C(=O)C2` it was “inactive”; in that of `C=CCOC(Cn1ccnc1)c1ccc(Cl)cc1Cl` (centres undefined), “inactive”; in that of `CCCCCCCCCCCCCCCC[n+]1ccccc1`, “inactive”.
For the molecule `CN(C)C(=O)Nc1ccc(Cl)c(Cl)c1`, the result was inactive.
Regarding `O=C1O[C@H]([C@@H](O)CO)C(O)=C1O`, the result was inactive.
Consider `C=C[C@@]1(C)CC(=O)[C@]2(O)[C@@]3(C)[C@@H](O)CCC(C)(C)[C@@H]3[C@H](O)[C@H](OC(C)=O)[C@@]2(C)O1`, for which the result was inactive.
As for `CC(=O)Oc1ccc(C(c2ccc(OC(C)=O)cc2)c2ccccn2)cc1`, the result was inactive.
In the case of `Nc1ccc(N=Nc2ccccc2)c(N)n1` it was “inactive”.
For `CN(C)CCC(c1ccccc1)c1ccccn1` (centres undefined), the result was inactive.
As to `C[C@]12CCC(=O)C=C1CC[C@@H]1[C@@H]2[C@@H](O)C[C@@]2(C)[C@H]1CC[C@]2(O)C(=O)CO`, the result was inactive.
`CCCCCC(N)=O`: the result was inactive.
To `CC(=O)[C@@]1(O)CC[C@H]2[C@@H]3CCC4=CC(=O)CC[C@]4(C)[C@H]3CC[C@@]21C` belongs “inactive”; to `COP(=O)(OC)C(O)C(Cl)(Cl)Cl` (centres undefined), “inactive”; to `CCCCC(CC)COC(=O)C(C#N)=C(c1ccccc1)c1ccccc1` (centres undefined), “inactive”.
As to `C[C@]12CCC(=O)C=C1CC[C@@H]1[C@@H]2C(=O)C[C@@]2(C)[C@H]1CC[C@]2(O)C(=O)CO`, the outcome was inactive.
To `Nc1ccc(S(=O)(=O)Nc2nccs2)cc1` belongs “inactive”; to `C[C@]12C=CC(=O)C=C1CC[C@H]1[C@@H]3C[C@@H](O)[C@](O)(C(=O)CO)[C@@]3(C)C[C@H](O)[C@@]12F`, “inactive”.
In the case of `CC(=O)OC/C=C(C)/C=C/C=C(C)/C=C/C1=C(C)CCCC1(C)C` it was “inactive”; in that of `C/C=C/c1ccc(O)c(OC)c1`, “inactive”.
In the case of `COc1ccc(C(Cl)=C(c2ccc(OC)cc2)c2ccc(OC)cc2)cc1` it was “inactive”; in that of `Nc1ccn([C@H]2CC[C@@H](CO)O2)c(=O)n1`, “inactive”.
With `C#C[C@]1(O)CC[C@H]2[C@@H]3CCc4cc(O)ccc4[C@H]3CC[C@@]21C`, the result was inactive.
Consider `NCCNc1cccc2ccccc12`, for which the result was inactive.

The values above are taken from PubChem BioAssay (NCATS).
